# Test results taken from the OligoGym collection.
# Biological target: RBFOX1
# Experiment: pooled miR-30 sensor sort-seq; sequence = guide strand
# Settings: shRNA
# Also: reference of the scale not given here.
row,Sequence,sensor-assay potency score (higher = more potent)
1,TTTTATTTGTCATTACACGTGC,0.123
2,AAACATTTGTCTGAGGTCCGGA,0.142
3,TTGACCAAACATTTGTCTGAGG,-0.662
4,TACACATGAGGACTTAACCTAT,-0.971
5,TTTAATATCCAACTGATCTTAC,-0.633
6,TATTTGTCATTACACGTGCTGT,-1.1
7,TTATTCATTATCTAGCATCTGT,0.299
8,TTTTTATTCATTATCTAGCATC,-0.945

# Biological target: RBM12B
# Experiment: as above
# Settings: shRNA
row,Sequence,sensor-assay potency score (higher = more potent)
1,TAAGTCTTAATAACACCTCTGT,0.203
2,TTTTTGTGAAACATGTCCGGGC,0.0214
3,TAGTCTTCTGCATTTCTGCCTT,-0.412
4,TTAAGTGAACATAAAATCCAAG,-0.9
5,TAAGTCTTGAAGATTACCGATG,-1.18
6,TATGACATTTAAGACCTCCTGA,0.971
7,ATTTTTGTGAAACATGTCCGGG,-0.845
8,TAGATCTTTAATAGCAGCCATA,-1.64
9,TATCTCTCTCTAGTGACCCTGA,0.0397
10,TAATTGAAGAGCCATATCCAGA,-1.22
11,TAATAGGAGTTACTCTACCTGA,-0.42
12,TTATACTGTATCGAAACTGAAT,-1.19

# Biological target: RBM15B
# Experiment: as above
# Settings: shRNA
row,Sequence,sensor-assay potency score (higher = more potent)
1,TTTTTCAACACCAGAAGCCCAT,0.0926
2,TGTGACACAAACATGACGCTGG,0.96
3,TCGTGTGACCTCGTCAAGCTTG,-1.02
4,TAAGAGGACCGCATAGCCGTTG,-0.808
5,TTGTGACACAAACATGACGCTG,-1.03
6,TTTAAAATAACTGCTTTTGTGA,-0.54
7,TTTGACGTGATCAATGGTCCGA,0.695
8,TATAGGCAAAGCTATCTCCTTT,-0.598
9,TTGCTGAGGGAGTTGCTGCTGG,-0.717
10,TTGACGTGATCAATGGTCCGAA,0.476
11,TTTTGTGACACAAACATGACGC,0.652

# Biological target: RBM28
# Experiment: as above
# Settings: shRNA
row,Sequence,sensor-assay potency score (higher = more potent)
1,TTGAAAAAGTGACATAGCCAAA,-1.59
2,TTGGTCTGGAACCCGGTCCATG,-1.16
3,TTTTCCTAGATACCTGCTCGGA,-0.748
4,TTTTGAACTGAACAAAACCAAA,-1.7
5,TTGTCATCTACAGCCTTTGGGA,-0.978
6,TTGAGGTCTCGCATCACTCTAC,-0.147
7,TTTTGTTTGAGACTTGCACAGC,-0.43
8,TTATATTGTTCGACCAGCTGGT,0.168
9,TTTCTTGGCAACAGTCACGTTG,-0.362
